Source: PubChem BioAssay (National Center for Advancing Translational Sciences (NCATS))
This is a sample that favours compounds with a hit; in the whole collection about 3.6% have one here.
pS6 MEF inh = reduces mTORC1 signaling in Tsc2 and p53 null MEF cells; 44,000 compounds, 0.78% hits; Tsc2-/- p53-/- MEF, phospho-rpS6 immunofluorescence/PI, 24 h; AID 493208; Potency, µM (top dose mostly 38.3 µM), actives largely listed as inhibitors; also: nearly all actives have a fitted effect of over 50% in size
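Readout is phospho-S6 Alexa 488 signal normalized to PI per well, reported as % active cells with thresholds set from rapamycin (7.5 nM) and DMSO controls. Cells: Tsc2-/-, p53-/- MEFs, 24 hrs compound at 37 C; PI cell number serves as viability.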
S16 viability = toxic to S16 Pmp22-F2sN Schwann cells; 43,000 compounds, 0.48% hits; Potency, µM (series often up to 57.5 µM), hits mostly cytotoxic; S16 Pmp22-F2sN Schwann cells viability, CellTiter-Glo, 24 h; AID 1508642; also: nearly all actives have a fitted effect of over 65% in size
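Used to flag compounds lowering reporter output through toxicity, this quantitative HTS measures ATP-based CellTiter-Glo luminescence in S16 Pmp22-F2sN Schwann cells after 24 h compound exposure at 37C.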
HTT promoter inh = HTT promoter inhibition. 48,000 compounds, 0.93% hits. AID 1508623. Potency, µM (doses to about 57.5 µM), most hits filed as inhibitors. HEK293 HTT promoter firefly luciferase reporter, 24 h; also: nearly all actives have a fitted effect of over 50% in size
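Quantitative HTS used concentration series of up to 57.5 uM final on HEK293 luciferase reporter cells, 24 h at 37 degrees C. Readout was Dual-Glo firefly luminescence.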
HTT-AS promoter = HTT-AS promoter activation; HEK293 HTT-AS promoter firefly luciferase reporter, 24 h; response scale: percent change from vehicle, -100% = no light; Potency, µM (titrated, usually from 57.5 µM), hits mostly activators; 48,000 compounds, 0.24% hits; AID 1508624; also: nearly all actives have a fitted effect of over 55% in size
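HEK293 luciferase promoter-reporter cells (2,500/well) plated 24 h, then compounds added at up to 57.5 uM final for 24 h at 37 °C. Firefly luminescence by Dual-Glo, normalized to vehicle (0%) and zero RLU (-100%).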
SKOV3 invasion = ovarian cancer metastasis inhibition, 3D TME model | AID 1963576 | 46,000 compounds, 0.1% hits | SKOV3ip1-GFP adhesion/invasion on 3D omental model, fluorescence | Potency, µM (titrated, usually from 45.8 µM), usual class: inhibitors; also: nearly all actives have a fitted effect of over 65% in size
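Adhesion/invasion was scored as fixed GFP-labeled SKOV3ip1 cell counts (488/509 nm), normalized to DMSO and tomatine controls. Cancer cells in serum-free medium, with four compound doses (0.36-46 umol/L), sat 2 hr at RT then 16 hr at 37 C on a 48 hr fibroblast/mesothelial/ECM culture.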
PMP22 txn = modulators of PMP22 gene transcription in S16 Schwann cells; Potency, µM (top dose mostly 57.5 µM), hits mostly inhibitors; S16 Pmp22-F2sN Schwann cells, FLuc/NLuc coincidence luminescence, 24 h; AID 1508649; 43,000 compounds, 2% hits; active = clear falling dose curves in both reporters; inconclusive = both reporters move, but less clearly or upward; inactive = either reporter flat; the % is the NLuc reporter signal
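Reporter cells (S16 Pmp22-F2sN, 500–1,000 per well) exposed to compounds for 24 h, 37C, 5% CO2; lysis with FLuc read after 10 min, then Stop&Glo and NLuc read after 10 min.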
NLuc sat counter = counter-screen for PMP22 expression modulators: NanoLuc inhibition, saturating substrate; shares compounds with PMP22 txn; Secreted NLuc enzyme (filtered S16 cell medium), Nano-Glo luminescence; Potency, µM (top dose mostly 57.5 µM), usual class: inhibitors; 690 compounds, 4% hits; AID 1508638
NLuc Km counter = counter-screen for PMP22 expression modulators: NanoLuc inhibition at Km; shares compounds with PMP22 txn; secreted NLuc enzyme, coelenterazine luminescence, Km conditions; Potency, µM (top dose mostly 57.5 µM), actives largely listed as inhibitors; 690 compounds, 5% hits
FLuc counter = firefly luciferase enzyme inhibition artifact for PMP22 screen. shares compounds with PMP22 txn. purified P. pyralis FLuc, luminescence, 10 min. Potency, µM (series often up to 57.5 µM), actives largely listed as inhibitors. 690 tested, under 10 active. AID 1508640
Target sequence (P08659 whole entry, looked up): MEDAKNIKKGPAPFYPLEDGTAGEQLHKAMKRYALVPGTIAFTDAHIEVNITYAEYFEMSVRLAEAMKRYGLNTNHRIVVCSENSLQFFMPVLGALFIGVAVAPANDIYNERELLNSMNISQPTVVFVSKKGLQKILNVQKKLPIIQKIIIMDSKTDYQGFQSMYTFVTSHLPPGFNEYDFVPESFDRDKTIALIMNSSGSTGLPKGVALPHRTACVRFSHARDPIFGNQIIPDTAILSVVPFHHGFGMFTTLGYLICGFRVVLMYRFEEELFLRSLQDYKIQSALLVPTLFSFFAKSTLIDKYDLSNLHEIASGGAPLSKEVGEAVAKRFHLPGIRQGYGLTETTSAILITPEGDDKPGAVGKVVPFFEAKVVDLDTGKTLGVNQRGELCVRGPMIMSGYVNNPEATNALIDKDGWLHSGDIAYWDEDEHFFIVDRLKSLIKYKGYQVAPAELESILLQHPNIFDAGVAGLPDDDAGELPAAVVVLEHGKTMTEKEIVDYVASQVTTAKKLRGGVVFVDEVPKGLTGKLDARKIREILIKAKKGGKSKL
S16 F2sN tox cnf = confirmation of cytotoxicity in S16 Pmp22-F2sN Schwann cells (luciferase reporters placed in the Pmp22 gene). shares compounds with PMP22 txn. S16 Schwann cells viability, CellTiter-Glo ATP luminescence, 24 h. Potency, µM (highest dose often 57.5 µM), most hits filed as cytotoxic. 690 compounds, 7% hits. AID 1508641
PMP22 txn cnf = PMP22 transcription modulation, confirmatory; shares compounds with PMP22 txn; S16 Schwann cells Pmp22-F2sN, dual luciferase, 24 h; Potency, µM (titrated, usually from 57.5 µM), hits mostly inhibitors; 690 compounds, 22% hits; active = clear falling dose curves in both reporters; inconclusive = both reporters move, but less clearly or upward; inactive = either reporter flat; the % is the FLuc reporter signal
PMP22 prot conf = confirmation of modulators of rat PMP22 protein expression; shares compounds with PMP22 txn; S16 Schwann cells Pmp22-HiBiT, luminescence, 48 h; Potency, µM (series often up to 27.9 µM), usual class: inhibitors; 95 tested, under 10 active
Target sequence (P25094 whole entry, looked up): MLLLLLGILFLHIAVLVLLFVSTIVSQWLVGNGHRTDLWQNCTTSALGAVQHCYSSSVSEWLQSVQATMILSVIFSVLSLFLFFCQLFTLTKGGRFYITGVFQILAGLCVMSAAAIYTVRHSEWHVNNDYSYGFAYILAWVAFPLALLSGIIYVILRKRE
Each line names hits and unclear results; the compound was inactive in the other large screens (follow-up assays come after a bar, where shown). Unless noted, calls follow the shape of the dose curve; as a rule, active = well fitted curve in the direction sought with a large enough effect; inconclusive = small, poorly fitted or top-dose-only effect, or another doubt; inactive = no such curve, though single readings can be large; an effect the other way counts as inactive or inconclusive.

CNC(=O)c1ccc(N2C(=S)N(c3cnc(C#N)c(C(F)(F)F)c3)C(=O)C23CCC3)cc1F	HTT promoter inh inconclusive (no result: pS6 MEF inh, S16 viability, PMP22 txn)
N=c1n(CCN2CCCCC2)c2ccccc2n1CC(O)COc1ccccc1 (configuration not stated)	HTT promoter inh inconclusive, SKOV3 invasion inconclusive, PMP22 txn inconclusive (no result: pS6 MEF inh)
COC(=O)c1ccccc1NC(=O)c1nc(S(=O)(=O)Cc2cccc(C)c2)ncc1Cl	S16 viability inconclusive, PMP22 txn 5.32µM | NLuc sat counter inactive | NLuc Km counter 3.85µM | FLuc counter inactive | S16 F2sN tox cnf inconclusive | PMP22 txn cnf 7.27µM | PMP22 prot conf inactive
O=c1[nH]c(=O)n([C@H]2O[C@H](CO)[C@@H](O)[C@@H]2O)cc1/C=C\Br	none (no result: pS6 MEF inh, S16 viability, SKOV3 invasion, PMP22 txn)
Clc1cccc(-c2noc3ncnc(NC4CCCCC4)c23)c1	HTT promoter inh inconclusive, PMP22 txn inconclusive | NLuc sat counter inactive | NLuc Km counter inactive | FLuc counter inactive | S16 F2sN tox cnf inactive | PMP22 txn cnf 8.2µM | PMP22 prot conf inactive
O=C1CC(c2cccc(Cl)c2Cl)c2cc3c(cc2N1)OCCO3 (configuration not stated)	HTT promoter inh inconclusive, PMP22 txn 16µM | NLuc sat counter inactive | NLuc Km counter inconclusive | FLuc counter inactive | S16 F2sN tox cnf inactive | PMP22 txn cnf inactive
CCNC(=O)CCCC=CC[C@@H]1[C@H](C=CC(O)CCc2ccccc2)[C@@H](O)C[C@@H]1O (some centres not stated)	none (no result: pS6 MEF inh, S16 viability, PMP22 txn)
COc1cc(Nc2nc3ccccc3nc2NS(=O)(=O)c2ccc(NC(=O)c3ccc(C)c(OC)c3)cc2)cc(OC)c1	HTT promoter inh inconclusive (no result: pS6 MEF inh, S16 viability, PMP22 txn)
Cc1ccccc1-c1noc(-c2ccc(N3CCN(c4ccccc4)CC3)c([N+](=O)[O-])c2)n1	none
CC(=O)OCC#CCSc1nnc(-c2cccc(Br)c2)o1	PMP22 txn 9.15µM | NLuc sat counter inconclusive | NLuc Km counter inconclusive | FLuc counter inactive | S16 F2sN tox cnf inconclusive | PMP22 txn cnf inconclusive
COc1ccc(C2CC(=O)N(CC(=O)Nc3cccc(C)c3C)c3ccccc3S2)cc1OC (configuration not stated)	HTT promoter inh inconclusive, PMP22 txn 11.9µM | NLuc sat counter inconclusive | NLuc Km counter inconclusive | FLuc counter inactive | S16 F2sN tox cnf inactive | PMP22 txn cnf inactive
NC1=N[C@@]2(c3cc(NC(=O)c4ccc(F)cn4)ccc3F)COC[C@@H]2CS1	none (no result: pS6 MEF inh, S16 viability, PMP22 txn)
CC1=Nc2cc(C(=O)NC(C)C)ccc2Sc2ccc(C)cc21	pS6 MEF inh inconclusive, HTT promoter inh inconclusive, PMP22 txn inconclusive
CC1=Nc2cc(C(=O)NC3CCCC3)ccc2Sc2ccc(C)cc21	pS6 MEF inh inconclusive, HTT promoter inh inconclusive, PMP22 txn 7.81µM | NLuc sat counter inactive | NLuc Km counter inactive | FLuc counter inactive | S16 F2sN tox cnf inactive | PMP22 txn cnf inconclusive
CCOC(=O)c1cc2c(=O)n3ccccc3nc2n(Cc2ccco2)c1=NC(=O)c1cc(C)cc(C)c1	S16 viability inconclusive, HTT promoter inh inconclusive, PMP22 txn 5.6µM | NLuc sat counter inconclusive | NLuc Km counter inconclusive | FLuc counter inactive | S16 F2sN tox cnf inconclusive | PMP22 txn cnf 4.6µM | PMP22 prot conf inconclusive
Nc1c(I)cc(I)c(C(=O)N(CCC(=O)O)c2ccccc2)c1I	none (no result: pS6 MEF inh, S16 viability, SKOV3 invasion, PMP22 txn)
COc1ccc(-c2c(C)nn3c(N4CCN(c5ccccc5)CC4)cc(C)nc23)cc1OC	PMP22 txn 17µM | NLuc sat counter inconclusive | NLuc Km counter inconclusive | FLuc counter inactive | S16 F2sN tox cnf inactive | PMP22 txn cnf inconclusive
NS(=O)(=O)c1cc(C(=O)NN2C[C@H]3[C@H]4CCC(C4)[C@H]3C2)ccc1Cl	none (no result: pS6 MEF inh, S16 viability, SKOV3 invasion, PMP22 txn)
Cc1ccc(CNC(=O)c2nc(S(=O)(=O)Cc3ccc(C)cc3)ncc2Cl)cc1	S16 viability inconclusive, HTT promoter inh inconclusive, PMP22 txn 10.1µM | NLuc sat counter inactive | NLuc Km counter inactive | FLuc counter inactive | S16 F2sN tox cnf inactive | PMP22 txn cnf 17.3µM | PMP22 prot conf inactive
CCCCCn1c(=N)n(CC(O)COc2cccc(C)c2)c2ccccc21 (configuration not stated)	pS6 MEF inh 3.69µM, S16 viability inconclusive, HTT promoter inh inconclusive, SKOV3 invasion inconclusive, PMP22 txn 17.8µM | NLuc sat counter inactive | NLuc Km counter inactive | FLuc counter inactive | S16 F2sN tox cnf 21.7µM | PMP22 txn cnf 16.3µM
CCc1ccc2nc(N3CCN(C(=O)c4ccco4)CC3)sc2c1	HTT-AS promoter inconclusive, PMP22 txn inconclusive
Cc1ccc(C)c(N2CCN(C(=O)C3CCCN(S(=O)(=O)c4ccc5c(c4)oc(=O)n5C)C3)CC2)c1 (configuration not stated)	HTT promoter inh inconclusive, PMP22 txn 15.2µM | NLuc sat counter inactive | NLuc Km counter inactive | FLuc counter inactive | S16 F2sN tox cnf inactive | PMP22 txn cnf inconclusive
CC(C)(C)c1ccc(OCC(=O)NCC2(N3CCOCC3)CCCCC2)cc1	pS6 MEF inh inconclusive, S16 viability inconclusive, HTT promoter inh inconclusive, PMP22 txn inconclusive
Cc1c(Cl)cccc1N1C(N)=C(C#N)C(c2cc(CN3CCOCC3)cs2)C2=C1CCCC2=O (configuration not stated)	PMP22 txn 7.23µM | NLuc sat counter inconclusive | NLuc Km counter inconclusive | FLuc counter inactive | S16 F2sN tox cnf inactive | PMP22 txn cnf inactive
